{
  "source": "ChEMBL document CHEMBL3988442",
  "about": "“University of Dundee, Small-Polar-MMV Screening Library” (2021)",
  "data": [
    {"target": "Shiga toxin 2 (Escherichia coli O157:H7) (UniProt P09385+P09386)", "assay": "E. coli 0.157:H7 Shiga Toxin SOP - stx2 screening assay", "format": "functional", "set-up": "scale not given: direction of the effect not stated beside the values", "details": "30 µM", "units": {"Percent Effect": "%"}, "values": [
      {"smiles": "Cn1cc(-c2cnc(N3CCOCC3)nc2)cc1C(=O)N1CCOCC1", "Percent Effect": -3.46},
      {"smiles": "Cc1nc(C2CCCN(C(=O)Cn3ccccc3=O)C2)no1", "note": "(stereo not given)", "Percent Effect": 25.3},
      {"smiles": "CCn1cnnc1C1CCN(C(=O)c2cnc3ccccc3n2)CC1", "Percent Effect": -10.9},
      {"smiles": "Cc1nn(C)c(C)c1CC(=O)N1CCC(Nc2cccnn2)CC1", "Percent Effect": -23.4},
      {"smiles": "CC(C)n1ccnc1C1CCN(C(=O)c2cc[nH]n2)CC1", "Percent Effect": 14.3},
      {"smiles": "NCC(=O)N1CCCC(c2cncc(Nc3ncccn3)n2)C1", "note": "(stereo not given)", "Percent Effect": 1.91},
      {"smiles": "CCc1nccn1C1CCCN(C(=O)Cc2cn3ccccc3n2)C1", "note": "(stereo not given)", "Percent Effect": -20.4},
      {"smiles": "CN(Cc1cnn(C)c1)C(=O)Cn1c(CS(C)(=O)=O)nc2ccccc21", "Percent Effect": 1.77},
      {"smiles": "COC(=O)CC(c1cnn(C)c1)c1oc(C)cc(=O)c1O", "note": "(stereo not given)", "Percent Effect": -13.2},
      {"smiles": "Cc1nn(C)c(C)c1C1CCCN1C(=O)c1cc[nH]n1", "note": "(stereo not given)", "Percent Effect": 11.4},
      {"smiles": "O=S1(=O)C[C@@H]2[C@H](C1)N(Cc1ncc[nH]1)CCN2CC1CC1", "Percent Effect": 4.23},
      {"smiles": "O=C(c1ccco1)N1CC[C@H]2[C@H]1CCN2CC1CCOCC1", "Percent Effect": -28},
      {"smiles": "CCc1nccn1C1CCCN(C(=O)CCCNc2ncccn2)C1", "note": "(stereo not given)", "Percent Effect": 8.61},
      {"smiles": "CCn1cc(CN2CCCN(C(=O)C3=NN(C)C(=O)CC3)CC2)cn1", "Percent Effect": 10.4},
      {"smiles": "CCc1nc(CN(CC(N)=O)C(C)C)cs1", "Percent Effect": -3.84},
      {"smiles": "CC(C)(N)C(=O)N1CCCC1c1cncc(Oc2ccc(F)cc2)n1", "note": "(stereo not given)", "Percent Effect": -12.5},
      {"smiles": "Cc1csc(CNC(=O)Nc2cc(C(F)(F)F)c[nH]c2=O)n1", "Percent Effect": 8.58},
      {"smiles": "CN(C)C(=O)CC1CC2(CCN(C(=O)N(C)C)CC2)Oc2ccccc21", "note": "(stereo not given)", "Percent Effect": -12.4},
      {"smiles": "COc1cccc(CN(C)C(=O)CN2CC(n3nc(C)cc3C)C2)c1", "Percent Effect": -22.3},
      {"smiles": "COc1c(CNCc2ccnc(N3CCCC3)c2)c(C)nn1C", "Percent Effect": -55.3},
      {"smiles": "COc1ccc(C2=C(C)C(N3CCc4ccccc4C3)=NS2(=O)=O)cc1", "Percent Effect": -90},
      {"smiles": "CC(NC(=O)NCC1(c2ccc(F)cc2)CCC1)c1nncn1C", "note": "(stereo not given)", "Percent Effect": 32.9},
      {"smiles": "O=C(NCc1cc[nH]n1)NCC(c1ccc(F)cc1)N1CCOCC1", "note": "(stereo not given)", "Percent Effect": -14.2},
      {"smiles": "NC(=O)N1CC[C@H](O)[C@@H]1Cc1cccnc1", "Percent Effect": 0.815},
      {"smiles": "Cc1csc(N2CCN(C(=O)Cc3ccc(C)s3)CC2)n1", "Percent Effect": 12.2},
      {"smiles": "Cc1nn(C)c(C)c1C1CCCN1Cc1cccc(C(=O)N(C)C)c1", "note": "(stereo not given)", "Percent Effect": -11.2},
      {"smiles": "Cc1occc1C(=O)Nc1ccnc(OC2CCOC2)c1", "note": "(stereo not given)", "Percent Effect": 3.41},
      {"smiles": "O=C1CCCN1Cc1nnc2n1CCN(Cc1ccoc1)CC2", "Percent Effect": -17.6},
      {"smiles": "O=C(c1cccnc1)N1CCc2ncnc(C3CCOC3)c2CC1", "note": "(stereo not given)", "Percent Effect": -9.92},
      {"smiles": "COCCNS(=O)(=O)c1cccc2c1CN(C(=O)c1ccccc1)CC2", "Percent Effect": -27.5},
      {"smiles": "Cn1cc(CC2CCN(C(=O)NCCc3cccc(O)c3)C2)cn1", "note": "(stereo not given)", "Percent Effect": -12.2},
      {"smiles": "CN1CCN(c2cc(CCNC(=O)C3CCC3)nc(C3CC3)n2)CC1", "Percent Effect": -18.7},
      {"smiles": "CSCC(=O)N1CCCN(c2ccccc2C)CC1", "Percent Effect": -18.5},
      {"smiles": "CN(C)S(=O)(=O)N1C[C@H](Oc2cccnc2)[C@H]2OCCC[C@H]21", "Percent Effect": -12},
      {"smiles": "CN(CCCOc1ccc(F)cc1)Cc1nc2c(cnn2C)c(=O)[nH]1", "Percent Effect": 26.6},
      {"smiles": "COc1cccc(CN2CCC(c3nccn3C(C)C)CC2)c1", "Percent Effect": -26.4},
      {"smiles": "CCc1cc(C(=O)N2CCCC2c2nc(C)c(F)c(O)n2)on1", "note": "(stereo not given)", "Percent Effect": -57},
      {"smiles": "CC(C)c1nn(C)c(N2CCOCC2)c1CNCCS(C)(=O)=O", "Percent Effect": -5.89},
      {"smiles": "COc1ccc(S(N)(=O)=O)cc1C(=O)N(C)Cc1cc(C)on1", "Percent Effect": -47},
      {"smiles": "CN1N=C(C(=O)N2CCCC(CCc3c(F)cccc3F)C2)CCC1=O", "note": "(stereo not given)", "Percent Effect": 9.43}
    ]}
  ]
}
